Assay [1] can be described thus: Confirmation and Secondary Assay for Modulators of Hemoglobin Beta Chain Splicing at IVS2 654 locus (AID 910).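 Further: HeLa cells stably carrying EGFP split by mutant beta-globin IVS2-654 intron; % of control where 0% means no effect.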 In short, it runs like this:
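HeLa cells stably expressing EGFP interrupted by β-globin IVS2-654 intron, seeded overnight in Opti-MEM/2% FCS, then treated 2 days at 37 °C. Restored splicing read as total peak GFP intensity per well by laser scanning cytometry (488 nm excitation, 500–520 nm emission); 500 nM antisense PNA as control.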

The nature of assay [2]: Confirmation and Secondary Assay for Modulators of Hemoglobin Beta Chain Splicing at IVS2 705 locus (AID 930).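 Further: HeLa cells stably expressing the EGFP-705 splicing reporter; GFP fluorescence per well restored by corrected splicing of the IVS2-705 intron in EGFP; series mostly up to about 46 µM; % of control where 0% means no effect.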 In short, it runs like this:
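Assay measures total GFP intensity per well in HeLa EGFP-705 cells after 2 days with compound; mis-splicing normally truncates EGFP, so fluorescence indicates corrected splicing.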

The target of assay [3] is Rap guanine nucleotide exchange factor 3 (Homo sapiens) (UniProt O95398). The assay can be described thus: Confirmatory qHTS for antagonist of cAMP-regulated guanine nucleotide exchange factor 3 (EPAC1) (AID 1645880). Further: nearly all actives have a fitted effect of over 55% in size. Further: potency means the concentration at half of the fitted maximal effect. In short, it runs like this:
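Released BODIPY-GDP fluoresces less than Rap1-bound BODIPY-GDP; the signal is followed at 480/540 nm at 5-min intervals over 30 min, after 5 min at room temperature. Reactions contain 100 nM EPAC1, 250 nM RAP1B-BODIPY-GDP and 50 uM GDP; results are normalized to ATA and DMSO.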
On the technique in general: Quantitative high-throughput screening tests each substance at several concentrations.

For assay [4] the target is unchanged. Kind of assay: Confirmatory qHTS for agonist of cAMP-regulated guanine nucleotide exchange factor 3 (EPAC1) (AID 1645881).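 Further: EPAC1 catalysed release of BODIPY-GDP from Rap1B seen as fluorescence loss; 100% = effect of cAMP agonist control; nearly all actives have a fitted effect of over 75% in size.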
Assay [5] concerns the target Rap guanine nucleotide exchange factor 4 (Homo sapiens) (UniProt Q8WZA2). The assay can be described thus: Confirmatory qHTS for agonist of cAMP-regulated guanine nucleotide exchange factor 4 (EPAC2) (AID 1645884).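 Further: nucleotide exchange releases bodipy-GDP from Rap1 and this lowers its fluorescence; on the % scale 0 is the no-effect control and ±100 the full control effect; nearly all actives have a fitted effect of over 65% in size.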
The target is the same in assay [6]. Kind of assay: Confirmatory qHTS for antagonist of cAMP-regulated guanine nucleotide exchange factor 4 (EPAC2) (AID 1645885). Further: nearly all actives have a fitted effect of over 25% in size. Further: potency means the concentration at half of the fitted maximal effect.
For assay [7], the target named is Muscarinic acetylcholine receptor M1 (Rattus norvegicus) (UniProt P08482). Kind of assay: qHTS Assay for Antagonists of Acetylcholine Muscarinic M1 Receptor: Measurement of IP-One Response (AID 944). Further: nearly all actives have a fitted effect of over 75% in size. In a few lines:
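IP1 accumulation measured via TR-FRET between d2-IP1 and Eu-cryptate anti-IP1 antibody after carbachol (200 nM, EC80) stimulation for 30 min; rat M1-transfected CHO cells received compound 10 min before agonist.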

The target in assay [8] is Cytochrome P450 3A4 (Homo sapiens) (UniProt P08684). Kind of assay: qHTS Assay for Inhibitors and Substrates of Cytochrome P450 3A4 (AID 884). Further: nearly all actives have a fitted effect of over 50% in size. Further: potency means the concentration at half of the fitted maximal effect. In a few lines: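 Luminescent readout of luciferin produced by CYP3A4 (20 nM) dealkylation of Luciferin-PPXE, 25 uM (its KM). NADPH-driven reaction ran 60 min at RT after 10 min compound preincubation; data scaled to 57 uM ketoconazole as 100% inhibition.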
Sequence of Cytochrome P450 3A4 (Homo sapiens) (P08684 whole entry, looked up): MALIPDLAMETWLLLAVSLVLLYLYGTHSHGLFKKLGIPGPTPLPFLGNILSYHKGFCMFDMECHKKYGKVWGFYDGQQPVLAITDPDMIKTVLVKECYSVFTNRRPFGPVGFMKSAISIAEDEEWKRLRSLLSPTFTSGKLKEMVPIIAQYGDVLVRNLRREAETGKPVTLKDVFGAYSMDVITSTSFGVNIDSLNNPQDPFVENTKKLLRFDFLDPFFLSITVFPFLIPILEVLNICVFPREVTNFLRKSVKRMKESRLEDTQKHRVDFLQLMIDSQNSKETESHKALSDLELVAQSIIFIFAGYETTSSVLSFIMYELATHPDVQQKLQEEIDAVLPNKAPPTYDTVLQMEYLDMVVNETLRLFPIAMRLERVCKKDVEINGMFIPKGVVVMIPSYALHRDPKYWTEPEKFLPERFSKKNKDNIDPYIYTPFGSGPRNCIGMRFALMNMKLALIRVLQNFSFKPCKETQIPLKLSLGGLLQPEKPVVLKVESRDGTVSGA

Assay [9] is described as follows: Primary qHTS for inhibitors of nuclear receptor binding SET domain protein 2 (NSD2) in an isogenic RCH-ACV NSD2 p.E1099K mutant (9B) (AID 1645876). Further: on the % scale 0 is the no-effect control and ±100 the full control effect; nearly all actives have a fitted effect of over 70% in size.
Assay [10] can be described thus: Primary qHTS for inhibitors of nuclear receptor binding SET domain protein 2 (NSD2) in an RCH-ACV wild type WT cells (2C) (AID 1645877). Further: nearly all actives have a fitted effect of over 70% in size. Further: potency means the concentration at half of the fitted maximal effect.
The target of assay [11] is Glutathione peroxidase 1 (Homo sapiens) (UniProt P07203). The assay can be described thus: Primary qHTS Assay for Inhibitors of Recombinant Selenoprotein Glutathione Peroxidase 1 (GPX1) (AID 1845191). Further: nearly all actives have a fitted effect of over 65% in size. In a few lines:
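GR-coupled readout: NADPH consumption tracked by fluorescence, ex 340/em 450 nm, at t=0 and after 15 min at RT. Final mix 10 nM GPX1, 1 mM GSH, 0.5 mM CHP, 0.5 mM NADPH, 100 nM GR, 0.01% BSA, following 30 min enzyme–compound preincubation.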

In assay [12] the target is Phospholipid hydroperoxide glutathione peroxidase GPX4 (Homo sapiens) (UniProt P36969). Kind of assay: Primary qHTS Assay for Inhibitors of Recombinant Selenoprotein Glutathione Peroxidase 4 (GPX4) (AID 1845192). Further: series mostly up to about 50 µM; on the % scale 0 is the no-effect control and ±100 the full control effect; nearly all actives have a fitted effect of over 65% in size. To be noted: outcome: dose series up to 50 µM unless noted. In a few lines: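 Steps: GPX4 plus compound, 30 min RT; add GR/GSH/NADPH master mix; start with cumene hydroperoxide; read 340/450 nm fluorescence at 0 and 15 min. Finals were 200 nM GPX4, 1 mM GSH, 0.5 mM CHP, 0.5 mM NADPH, 100 nM GR.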
Sequence of Phospholipid hydroperoxide glutathione peroxidase GPX4 (Homo sapiens) (P36969 whole entry, looked up): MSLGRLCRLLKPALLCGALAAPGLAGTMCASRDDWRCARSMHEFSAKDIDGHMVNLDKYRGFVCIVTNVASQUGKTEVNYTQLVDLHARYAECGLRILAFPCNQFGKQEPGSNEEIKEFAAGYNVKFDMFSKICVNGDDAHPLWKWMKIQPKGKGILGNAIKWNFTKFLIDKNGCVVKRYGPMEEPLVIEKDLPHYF

Assay [13] can be described thus: qHTS drug screen for cell cycle checkpoint inhibitors in PARPi-resistant BRCA-mutant ovarian cancer cell lines. (AID 1963452; calls by dose curve). To be noted: PEO1/OlaR viability, CellTiter-Glo luminescence, 96 h, stronger effect = lower value. In a few lines: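 PEO1, PEO4 and PEO1/OlaR ovarian cancer cells, 600 per well, exposed 96 h at 37C to a dilution series. Viability read by CellTiter-Glo luminescence, normalized to DMSO and empty wells; activity summarized as Z-AUC.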

Assay [14] addresses Cytochrome P450 2D6 (Homo sapiens) (UniProt P10635). Kind of assay: qHTS Assay for Inhibitors and Substrates of Cytochrome P450 2D6 (AID 891). Further: nearly all actives have a fitted effect of over 60% in size. Further: potency means the concentration at half of the fitted maximal effect. In short, it runs like this: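 Luminescent read-out of luciferin formed by 5 nM human CYP2D6 demethylating 30 uM Luciferin-ME EGE (Km level) over 60 min at room temperature after NADPH regeneration addition. Data normalized to full inhibition by 1.43 uM quinidine.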

Assay [15] addresses Pyruvate kinase PKM (Homo sapiens) (UniProt P14618). Kind of assay: qHTS Assay for Activators of Human Muscle Pyruvate Kinase (AID 954; active means well fitted curve in the direction sought with a large enough effect, not every such curve was filed as active;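 further: 0% = uninhibited enzyme and -100% = no enzyme or full thiadiazolimine inhibition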). In a few lines: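 A coupled luminescent readout tracked ATP made from ADP by purified PKM2. Final conditions included 0.1 nM enzyme, PEP and ADP at 0.5 and 0.1 mM, pH 7.2 imidazole buffer with BSA, and a one-hour room-temperature reaction.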

Assay [16] has as its target Cytochrome P450 2C9 (Homo sapiens) (UniProt P11712). Kind of assay: qHTS Assay for Inhibitors and Substrates of Cytochrome P450 2C9 (AID 883). Further: nearly all actives have a fitted effect of over 60% in size. Further: potency means the concentration at half of the fitted maximal effect. In a few lines:
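Human CYP2C9 (10nM) with Luciferin-H at 100uM (its KM) in 25mM KPO4; compound preincubated 10 min at 37C, then NADPH regeneration for 60 min at 37C. Luciferin read by luminescence after detection reagent; normalized to 57uM sulphaphenazole as full inhibition.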

In assay [17] the target is Muscarinic acetylcholine receptor M1 (Rattus norvegicus) (UniProt P08482). The assay can be described thus: qHTS Assay for Antagonists of Acetylcholine Muscarinic M1 Receptor: Kinetic Measurement of Intracellular Calcium Response (AID 943).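 Further: Fluo-4 calcium signal as peak divided by basal fluorescence over 4 min; series mostly up to about 35 µM; nearly all actives have a fitted effect of over 75% in size.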 In a few lines: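 Antagonism measured as reduction of carbachol-evoked (EC80, 100 nM final) calcium flux in rat M1-CHO cells after 10 min compound exposure. Fluo-4 signal read kinetically; ratio of maximal to basal fluorescence.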
Sequence of Muscarinic acetylcholine receptor M1 (Rattus norvegicus) (P08482 whole entry, looked up): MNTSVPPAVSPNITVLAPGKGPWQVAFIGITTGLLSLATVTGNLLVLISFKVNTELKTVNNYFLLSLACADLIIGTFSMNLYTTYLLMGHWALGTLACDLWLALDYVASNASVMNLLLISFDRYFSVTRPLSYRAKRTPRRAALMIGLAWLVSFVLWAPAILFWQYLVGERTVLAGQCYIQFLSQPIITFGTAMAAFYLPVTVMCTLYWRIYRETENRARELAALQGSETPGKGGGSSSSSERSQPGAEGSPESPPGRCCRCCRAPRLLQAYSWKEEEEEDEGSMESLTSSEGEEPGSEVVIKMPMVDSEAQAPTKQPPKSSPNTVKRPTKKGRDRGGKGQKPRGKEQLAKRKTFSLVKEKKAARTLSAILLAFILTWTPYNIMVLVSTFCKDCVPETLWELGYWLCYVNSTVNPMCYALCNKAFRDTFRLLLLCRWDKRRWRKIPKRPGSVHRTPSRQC

Assay [18] concerns the target ATP-dependent 6-phosphofructokinase (Trypanosoma brucei brucei) (UniProt O15648). The assay can be described thus: qHTS Assay to Find Inhibitors of T. brucei phosphofructokinase: hit validation (AID 492961).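 Further: luminescence reports ADP formed as PFK phosphorylates fructose-6-phosphate with ATP; series mostly up to about 51 µM; on the % scale 0 is the no-effect control and ±100 the full control effect.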 In short, it runs like this: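 Compounds titrated; %activity normalized to 0x and 1x enzyme controls, curve-fitted. Readout: ADP-Glo luminescence after 45 min room-temperature reaction of 1.25 nM PFK, 0.1 mM ATP, 0.5 mM F6P, pH 8.0.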

Assay [19] deals with Cytochrome P450 2C9 (Homo sapiens) (UniProt P11712). Kind of assay: Cytochrome P450 family 2 subfamily C member 9 (CYP2C9) small molecule antagonists: luciferase biochemical (cell-free) qHTS assay (AID 1645842; active means well fitted curve in the direction sought with a large enough effect in the repeat runs; an effect the other way counts as inactive or inconclusive; further: series mostly up to about 57 µM; on the % scale 0 is the no-effect control and ±100 the full control effect; nearly all actives have a fitted effect of over 55% in size). In short, it runs like this: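 P450-Glo CYP2C9 system: proluciferin substrate with enzyme in mix containing 0.4% BSA, 10 min at room temperature, then NADPH regeneration solution added and incubated 1 h at 37C. Detection reagent stopped reaction; luminescence read after 20 min as RLU.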
Sequence of Cytochrome P450 2C9 (Homo sapiens) (P11712 whole entry, looked up): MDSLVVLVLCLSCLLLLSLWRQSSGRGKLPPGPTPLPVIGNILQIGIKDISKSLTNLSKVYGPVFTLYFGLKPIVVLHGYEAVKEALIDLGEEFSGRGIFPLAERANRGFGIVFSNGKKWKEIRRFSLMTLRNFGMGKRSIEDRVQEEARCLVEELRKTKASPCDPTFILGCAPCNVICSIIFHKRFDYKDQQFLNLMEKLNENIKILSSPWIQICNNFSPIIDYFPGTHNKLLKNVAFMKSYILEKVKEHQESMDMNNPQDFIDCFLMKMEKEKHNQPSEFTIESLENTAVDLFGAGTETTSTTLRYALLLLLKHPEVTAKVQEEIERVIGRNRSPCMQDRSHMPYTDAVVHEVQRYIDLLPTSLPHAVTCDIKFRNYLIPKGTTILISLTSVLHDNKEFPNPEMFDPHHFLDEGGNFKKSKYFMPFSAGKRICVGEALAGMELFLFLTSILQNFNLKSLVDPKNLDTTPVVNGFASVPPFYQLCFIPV

Assay [20] can be described thus: qHTS Assay for Identification of Small Molecule Antagonists for Thrombopoietin (TPO) Signaling Pathway (AID 918). Further: potency means the concentration at half of the fitted maximal effect; nearly all actives have a fitted effect of over 60% in size. To be noted: TPO-dependent cell signaling reporter, antagonist mode. In short, it runs like this:
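Inhibition read as reduced luciferase luminescence after 24 h at 37 C in IL-3-deprived Ba/F3 cells carrying human TPO receptor and GPIIb-promoter reporter, stimulated with 26 pM TPO (final, its EC50) alongside compound.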

Several values for one entry are separate records, joined by “and”; a condition that tells them apart may be missing. Equal entries are not always repeated. Records with an inconclusive call do not appear. Activity calls are given as the source filed them. Unless noted, the call rests on the fitted dose curve; in most records, active means well fitted curve in the direction sought with a large enough effect; inconclusive means small, poorly fitted or top-dose-only effect, or another doubt; inactive means no such curve, though single readings can be large; an effect the other way counts as inactive or inconclusive.

Sequence of Rap guanine nucleotide exchange factor 3 (Homo sapiens) (O95398 whole entry, looked up): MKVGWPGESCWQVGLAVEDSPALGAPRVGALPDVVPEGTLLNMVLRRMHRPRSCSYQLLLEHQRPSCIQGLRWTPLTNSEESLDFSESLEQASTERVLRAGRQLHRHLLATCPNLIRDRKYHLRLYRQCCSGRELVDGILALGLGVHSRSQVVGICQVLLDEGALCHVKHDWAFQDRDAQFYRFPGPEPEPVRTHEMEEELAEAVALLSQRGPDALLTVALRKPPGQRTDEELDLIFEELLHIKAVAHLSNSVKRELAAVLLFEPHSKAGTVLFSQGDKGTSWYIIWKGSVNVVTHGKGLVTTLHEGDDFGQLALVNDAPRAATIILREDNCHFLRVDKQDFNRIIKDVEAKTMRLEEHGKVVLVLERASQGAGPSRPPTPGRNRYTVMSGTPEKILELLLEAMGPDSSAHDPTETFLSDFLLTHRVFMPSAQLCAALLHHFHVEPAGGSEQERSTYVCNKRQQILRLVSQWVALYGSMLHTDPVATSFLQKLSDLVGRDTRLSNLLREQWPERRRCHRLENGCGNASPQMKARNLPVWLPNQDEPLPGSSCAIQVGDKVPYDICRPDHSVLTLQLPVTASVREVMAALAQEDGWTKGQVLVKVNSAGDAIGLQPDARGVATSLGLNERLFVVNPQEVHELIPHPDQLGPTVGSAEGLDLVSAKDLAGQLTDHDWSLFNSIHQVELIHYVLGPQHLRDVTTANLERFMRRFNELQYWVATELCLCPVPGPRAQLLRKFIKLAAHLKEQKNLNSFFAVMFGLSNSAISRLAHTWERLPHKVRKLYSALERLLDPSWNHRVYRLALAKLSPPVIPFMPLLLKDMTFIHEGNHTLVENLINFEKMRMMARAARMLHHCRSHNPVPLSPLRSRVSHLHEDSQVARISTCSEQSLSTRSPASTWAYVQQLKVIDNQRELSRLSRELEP
Sequence of Cytochrome P450 2D6 (Homo sapiens) (P10635 whole entry, looked up): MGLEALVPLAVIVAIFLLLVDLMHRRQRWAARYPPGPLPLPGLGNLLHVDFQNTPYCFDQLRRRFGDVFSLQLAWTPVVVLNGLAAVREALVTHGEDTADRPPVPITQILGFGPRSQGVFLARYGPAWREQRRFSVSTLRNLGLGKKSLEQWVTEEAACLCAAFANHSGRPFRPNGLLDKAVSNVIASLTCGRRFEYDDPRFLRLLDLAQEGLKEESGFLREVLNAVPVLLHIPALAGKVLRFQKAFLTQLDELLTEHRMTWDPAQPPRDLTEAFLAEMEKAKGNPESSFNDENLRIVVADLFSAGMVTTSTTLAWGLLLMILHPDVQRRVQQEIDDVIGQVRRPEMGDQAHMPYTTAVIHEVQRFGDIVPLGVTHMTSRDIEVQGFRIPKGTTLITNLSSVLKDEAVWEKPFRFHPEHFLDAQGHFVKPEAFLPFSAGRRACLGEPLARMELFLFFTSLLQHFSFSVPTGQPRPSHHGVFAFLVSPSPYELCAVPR
Sequence of Rap guanine nucleotide exchange factor 4 (Homo sapiens) (Q8WZA2 whole entry, looked up): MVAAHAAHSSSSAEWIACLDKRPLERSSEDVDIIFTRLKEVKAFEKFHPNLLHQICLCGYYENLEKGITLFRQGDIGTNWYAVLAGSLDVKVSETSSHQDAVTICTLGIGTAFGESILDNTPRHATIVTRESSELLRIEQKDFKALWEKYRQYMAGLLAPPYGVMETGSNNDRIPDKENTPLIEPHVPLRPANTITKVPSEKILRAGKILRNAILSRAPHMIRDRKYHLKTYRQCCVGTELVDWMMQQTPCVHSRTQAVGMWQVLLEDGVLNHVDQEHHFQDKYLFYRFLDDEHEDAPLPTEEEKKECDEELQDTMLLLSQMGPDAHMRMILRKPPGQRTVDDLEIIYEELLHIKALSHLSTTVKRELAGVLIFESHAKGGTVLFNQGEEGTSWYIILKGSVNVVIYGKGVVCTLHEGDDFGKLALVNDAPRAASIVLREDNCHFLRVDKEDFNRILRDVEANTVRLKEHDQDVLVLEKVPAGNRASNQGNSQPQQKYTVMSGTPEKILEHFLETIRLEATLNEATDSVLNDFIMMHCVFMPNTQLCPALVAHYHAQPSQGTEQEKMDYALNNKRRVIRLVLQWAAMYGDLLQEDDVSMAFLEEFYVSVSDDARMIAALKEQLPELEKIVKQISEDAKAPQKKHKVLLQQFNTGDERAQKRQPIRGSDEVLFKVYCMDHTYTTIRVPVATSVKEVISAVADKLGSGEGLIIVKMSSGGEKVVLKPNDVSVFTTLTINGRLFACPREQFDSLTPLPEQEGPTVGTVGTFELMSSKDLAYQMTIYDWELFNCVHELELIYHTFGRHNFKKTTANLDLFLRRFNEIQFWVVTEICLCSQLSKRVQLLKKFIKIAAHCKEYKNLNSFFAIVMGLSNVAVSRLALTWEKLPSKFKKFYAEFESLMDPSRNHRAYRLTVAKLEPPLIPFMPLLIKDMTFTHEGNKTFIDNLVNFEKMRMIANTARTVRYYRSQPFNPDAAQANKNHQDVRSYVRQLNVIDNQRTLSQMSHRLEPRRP
Sequence of Pyruvate kinase PKM (Homo sapiens) (P14618 whole entry, looked up): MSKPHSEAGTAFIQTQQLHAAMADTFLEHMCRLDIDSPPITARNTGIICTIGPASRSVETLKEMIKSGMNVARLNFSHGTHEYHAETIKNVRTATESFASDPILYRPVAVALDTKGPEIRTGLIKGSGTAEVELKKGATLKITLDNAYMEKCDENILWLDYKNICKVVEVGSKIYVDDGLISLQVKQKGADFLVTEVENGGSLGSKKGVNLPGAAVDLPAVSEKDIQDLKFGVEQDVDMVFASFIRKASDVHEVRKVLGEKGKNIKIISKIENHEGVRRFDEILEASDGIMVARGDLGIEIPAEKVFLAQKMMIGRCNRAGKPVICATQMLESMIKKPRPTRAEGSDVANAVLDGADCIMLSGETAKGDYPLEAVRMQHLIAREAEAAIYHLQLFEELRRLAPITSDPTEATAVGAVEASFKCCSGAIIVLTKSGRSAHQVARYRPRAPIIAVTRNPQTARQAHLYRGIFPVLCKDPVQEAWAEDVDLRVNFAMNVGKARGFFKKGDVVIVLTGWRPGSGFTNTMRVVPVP
Sequence of Glutathione peroxidase 1 (Homo sapiens) (P07203 whole entry, looked up): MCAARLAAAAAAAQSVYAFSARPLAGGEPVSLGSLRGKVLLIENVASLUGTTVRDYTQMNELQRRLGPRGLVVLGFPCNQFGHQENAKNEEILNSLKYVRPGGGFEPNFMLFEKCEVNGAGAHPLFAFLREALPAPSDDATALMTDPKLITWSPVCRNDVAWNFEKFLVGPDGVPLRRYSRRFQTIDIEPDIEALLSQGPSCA

As to `CCCCC/C=C\C/C=C\C/C=C\C/C=C\CCCC(=O)O`, the compound was classed as inactive in [1], in [2], in [4] and in assay [5]. Besides, the figures for the Potency in assay [3] and in [6] were 49.8 µM (active) and 44.1 µM (active), respectively.

On to `CCOC(=O)[C@@]12C[C@@H]1/C(=N/O)c1ccccc1O2`, for which the Potency result in assay [7], in assay [3] and in [6] was “inactive” in each case. In addition, the outcome in [4] and in assay [5] was inactive.

As for `NC(N)=NCCC[C@@H](N)C(=O)O`, the Potency entry in [8] is “inactive”.

Consider `CNC(=O)[C@H]1O[C@@H](n2cnc3c(NCc4cccc(I)c4)nc(Cl)nc32)[C@H](O)[C@@H]1O`, for which the Potency entry in assay [9], in [10], in [11] and in assay [12] was “inactive” throughout. Also, the Z-AUC in assay [13] is 0.981 (inactive); in [13] (measured here: PEO1 parental Z-AUC), 0.685; in assay [13] (measured here: PEO4 Z-AUC), 0.71.

With `NC(C(=O)O)c1cc(O)c(Cl)c(O)c1` (centres undefined), the Potency entry in assay [3] and in [6] was “inactive” each time. For the same compound, the outcome in assay [4] and in assay [5] was inactive.

Take `O[C@@H](c1ccccc1)C1CCN(CCc2ccccc2)CC1`: the Potency entry in [8] is “inactive”.

In the case of `CC(C)=CCC/C(C)=C/CC/C(C)=C/CC/C(C)=C/CO`, the Potency entry in assay [8] is “inactive”. The call in assay [1] and in [2] was inactive.

`CC[C@H](C)N(C)C(=O)c1cc2ccccc2c(-c2ccccc2Cl)n1`: the Potency entry in assay [14] and in [3] was “inactive” throughout. The call in assay [15], in [4] and in [5] was inactive.

For `N#CC(=C(/N)Sc1ccccc1N)/C(C#N)=C(/N)Sc1ccccc1N`, the Potency entry in assay [16] and in assay [17] was “inactive” throughout. Moreover, the Potency in assay [8] is 316 nM (active) and 3.16 µM (active); in [10], 14.6 µM (active).

With `O=C1CC2(CCCC2)CC(=O)N1CCNC[C@H]1COc2ccccc2O1`, in assay [14], the Potency is 0.126 µM (active).

With `CSc1nc(N)c2ncn([C@H]3O[C@H](COP(=O)(O)OP(=O)(O)OP(=O)(O)O)[C@@H](O)[C@@H]3O)c2n1`, the Potency entry in [16], in assay [8] and in [14] was “inactive” each time.

Consider `COc1ccc2[nH]c(-c3ccccc3)c(CCNC(C)=O)c2c1`, for which the Potency entry in [3] and in [6] was “inactive” each time. The result in assay [4] and in assay [5] was inactive.

`CC[C@H](C)C(=O)O[C@H]1CCC=C2C=C[C@H](C)[C@H](CC[C@@H]3C[C@H](O)CC(=O)O3)[C@H]21`: the Potency entry in assay [3] was “inactive”. Moreover, the call in [4] and in assay [5] was inactive.

Turning to `CCOC(=O)C(CCc1ccccc1)NC1CCc2ccccc2N(CC(=O)O)C1=O` (centres undefined), the call in [1], in assay [2] and in assay [18] was inactive.

Turning to `CCn1ccnc1C[C@@H]1COc2ccccc2O1`, the Potency entry in [8], in [7] and in assay [3] was “inactive” in each case. In addition, the figures for the Potency in assay [14] and in assay [6] were 1.58 µM (active) and 17.5 µM (active), respectively. The result in assay [15], in [4] and in assay [5] was inactive.

Turning to `COC(=O)C1=C(C)NC(C)=C([N+](=O)[O-])[C@@H]1c1ccccc1C(F)(F)F`, the Potency in [16] is 0.158 µM (active); in [14], 6.31 µM (active); in [6], 35 µM (active). Also, the compound was classed as inactive in [4] and in [5].

In the case of `C[C@@H](C(=O)O)c1ccc(-c2ccccc2)c(F)c1`, the outcome in assay [1], in [2] and in assay [18] was inactive. Also, the Potency result in assay [19] was “inactive”.

Turning to `Cc1sc(N)c(C(=O)c2cccc(C(F)(F)F)c2)c1C`, the Potency entry in [3] is “inactive”. Besides, the call in [4] and in assay [5] was inactive.

For `CC1(C)CO[C@H](CC(=O)O)CN1`, the Potency in [14] was 0.0063 µM (active).

Consider `CCCN=C(N)NCCC[C@H](N)C(=O)O`, for which the Potency is 3.98 µM (active) in assay [16] and 7.94 µM (active) in assay [14].

With `C[C@H]1C=C2C=C[C@H](C)[C@H](CC[C@@H]3C[C@@H](O)CC(=O)O3)[C@H]2[C@@H](OC(=O)[C@@H](C)CCO)C1`, the compound was classed as inactive in assay [4] and in assay [5].

As to `C[C@@H]1CCN=C(N)S1`, the Potency result in assay [7] was “inactive”. Also, in assay [15], the compound was called inactive.

Turning to `CCC(C)(C)C(=O)O[C@@H]1C[C@@H](C)C=C2C=C[C@H](C)[C@H](CC[C@@H]3C[C@@H](O)CC(=O)O3)[C@H]21`, the compound was classed as inactive in [4] and in assay [5]. In [6], the Potency is 49.4 µM (active).

For the compound `C[N+](C)(C)CCC(=O)c1cccc2ccccc12`, the Potency in assay [20] was 2.51 µM (active). Besides, the Potency entry in assay [17] and in assay [7] was “inactive” each time. In addition, the compound was classed as inactive in [15].

Take `C=CCN1CCc2cc(O)c(O)cc2[C@H](c2ccccc2)C1`: the Potency in assay [14] is 0.398 µM (active); in [20], 5.01 µM (active). Also, in [7], the Potency entry was “inactive”.

On to `COc1cc([C@@H]2c3cc4c(cc3C(O[C@@H]3O[C@@H]5CO[C@@H](c6cccs6)OC5[C@H](O)[C@H]3O)C3COC(=O)[C@@H]32)OCO4)cc(OC)c1O` (some centres undefined), for which the Potency result in assay [11] and in assay [12] was “inactive” in each case.

For the origin of these results see PubChem BioAssay (NCATS).
